From the supplement of paper PMC13380429

Tested on: Vero E6 infected with SARS-CoV-2
Test: inhibition of SARS-CoV-2 cytopathic effect; higher = more antiviral protection, active = above 15
Conditions: 48 h

Measured: inhibition of SARS-CoV-2 cytopathic effect

CN1CCN(CC(=O)N2c3ccccc3C(=O)Nc3cccnc32)CC1 [pirenzepine]
inactive: 1 nM -0.09% | 8.33 nM -0.92% | 100 nM -2.09% | 833.33 nM -0.6% | 10000 nM -1.86%

CCCC[C@H]1C(=O)N(c2ccccc2)N(c2ccc(O)cc2)C1=O [oxyphenbutazone]
inactive: 1 nM 0.53% | 8.33 nM 1.14% | 100 nM 1.48% | 833.33 nM 3.6% | 10000 nM 10.9%

O=C(Nc1ccc(Cl)cc1)Nc1ccc(Cl)c(Cl)c1 [triclocarban]
inactive: 1 nM -2.22% | 8.33 nM -0.87% | 100 nM 0.35% | 833.33 nM -1.44% | 10000 nM -0.6%

CCOC(=O)COc1ccc2c(=O)cc(-c3ccccc3)oc2c1 [efloxate]
inactive: 1 nM -1.98% | 8.33 nM 0.67% | 100 nM 0.32% | 833.33 nM -1.24% | 10000 nM -0.78%

C/C=C(/C)C(=O)O[C@H]1C(C)=C[C@]23C(=O)[C@@H](C=C(CO)[C@@H](O)[C@]12O)[C@H]1[C@@H](C[C@H]3C)C1(C)C [ingenol-mebutate]
inactive: 1 nM -1.66% | 8.33 nM -1.76% | 100 nM -8.12% | 833.33 nM -7.76% | 10000 nM -8.66%

COc1ccc(-n2c(SCCCN3C(=O)c4cccc5cccc(c45)C3=O)nnc2-c2ccncc2)cc1
inactive: 1 nM -0.26% | 8.33 nM 2.51% | 100 nM -0.79% | 833.33 nM -0.8% | 10000 nM -1.41%

COc1cc2nc(N3CCN(C(=O)COc4c(OC)cccc4C(C)C)CC3)nc(N)c2cc1OC
inactive: 1 nM 0.49% | 8.33 nM 0.12% | 100 nM 3.19% | 833.33 nM 3.59% | 10000 nM 1.29%

O=C(c1ccc(F)cc1)C1CCN(CCCCc2ccccc2)CC1 [4-(4-fluorobenzoyl)-1-(4-phenylbutyl)-piperidine]
inactive: 1 nM -4.06% | 8.33 nM -1.58% | 100 nM -0.19% | 833.33 nM 1.25% | 10000 nM -4.47%

O=C1CCC[C@@H]2[C@H]3CCCN4CCC[C@@H](CN12)[C@@H]34 [matrine]
inactive: 1 nM -2.75% | 8.33 nM -0.7% | 100 nM -1.73% | 833.33 nM -0.8% | 10000 nM -2.2%

Cc1cc(NCCO)nc(-c2ccc(Br)cc2)n1
inactive: 1 nM 1.81% | 8.33 nM -1.79% | 100 nM -0.15% | 833.33 nM 0.73% | 10000 nM -2.57%

O=C(OC(C(F)(F)F)C(F)(F)F)N1CCN(Cc2cccc(Oc3ccccc3)c2)CC1
inactive: 1 nM 3.59% | 8.33 nM 4.7% | 100 nM 3.33% | 833.33 nM 3.51% | 10000 nM 2.77%

CSc1ccccc1OCC(O)CNC(C)C (stereo not given) [tiprenolol]
inactive: 1 nM -1.52% | 8.33 nM 2.58% | 100 nM -1.94% | 833.33 nM 0.37% | 10000 nM 3.9%

CCCCOc1ccc(OCCCN2CCOCC2)cc1 [pramoxine]
inactive: 1 nM -3.87% | 8.33 nM -1.02% | 100 nM -1.18% | 833.33 nM -1.83% | 10000 nM 0.79%

O=C(NS(=O)(=O)c1ccc(Br)s1)c1ccc(Cl)cc1Cl [tasisulam]
inactive: 1 nM -0.54% | 8.33 nM 5.25% | 100 nM 0.94% | 833.33 nM -0.93% | 10000 nM 4.37%

COc1cccc(-c2cc(NCc3ccc4c(c3)OCO4)nc(N)n2)c1
inactive: 1 nM 0.39% | 8.33 nM -1.05% | 100 nM 0.16% | 833.33 nM -2.75% | 10000 nM -1.99%

COCCOc1cnc2ccn([C@H](C)c3nnc4c(F)cc(-c5cnn(C)c5)cn34)c(=O)c2c1
inactive: 1 nM -0.43% | 8.33 nM -1.31% | 100 nM 0.19% | 833.33 nM -0.75% | 10000 nM -0.37%

O=C(NC[C@H](O)CN1CCc2ccccc2C1)c1cc(NC2COC2)ncn1
inactive: 1 nM -3.14% | 8.33 nM -1.3% | 100 nM -2.1% | 833.33 nM -3.82% | 10000 nM -1.65%

NC[C@H]1O[C@H](O[C@H]2[C@H](O[C@@H]3O[C@H](CO)[C@@H](O)[C@H]3O)[C@@H](O)[C@H](N)C[C@@H]2N)[C@H](N)[C@@H](O)[C@@H]1O [ribostamycin-sulfate]
inactive: 1 nM 2.02% | 8.33 nM -0.235% | 100 nM -0.77% | 833.33 nM -1.25% | 10000 nM -0.88%
